{"source": "the OligoGym collection", "data": [{"molecular_target": "SLC10A7", "experiment": "pooled miR-30 sensor sort-seq; sequence = guide strand", "details": "shRNA", "values": [{"sequence": "TTTAGCTCCAGCGATCGCCAGC", "sensor-assay potency score (higher = more potent)": -1.45}, {"sequence": "TATAGATACAACATTTACTTGC", "sensor-assay potency score (higher = more potent)": 0.105}, {"sequence": "ATCATGAGGAGTACACTGCTGC", "sensor-assay potency score (higher = more potent)": -0.556}, {"sequence": "TAAACTATGTTTACTTACCAAA", "sensor-assay potency score (higher = more potent)": -1.05}, {"sequence": "TATCTTCGGACAATCTGTCCAA", "sensor-assay potency score (higher = more potent)": -0.198}, {"sequence": "ATGAGGAGTACACTGCTGCTGA", "sensor-assay potency score (higher = more potent)": -0.89}, {"sequence": "TTACTTACCAAAAAACTTCCAA", "sensor-assay potency score (higher = more potent)": 0.24}, {"sequence": "TACATCATTATAAACTCTGTAA", "sensor-assay potency score (higher = more potent)": -0.408}]}, {"molecular_target": "SLC12A1", "experiment": "pooled miR-30 sensor sort-seq; sequence = guide strand", "details": "shRNA", "values": [{"sequence": "TTTCTTATATCCAATCACCAGA", "sensor-assay potency score (higher = more potent)": -0.816}, {"sequence": "TTTCTTGTTTATCAACAGCAGT", "sensor-assay potency score (higher = more potent)": -1.1}, {"sequence": "TATGACACTAACTTGAAAGCGA", "sensor-assay potency score (higher = more potent)": 0.571}, {"sequence": "TTGAATATTTTGTAGACTCAAC", "sensor-assay potency score (higher = more potent)": -1.22}, {"sequence": "TTTGTGAGGATTTCCAACCAAG", "sensor-assay potency score (higher = more potent)": -0.956}, {"sequence": "TTGCTCGTGAATCTCAAGCAGG", "sensor-assay potency score (higher = more potent)": -0.686}, {"sequence": "TTCCAATGCTAGTCTCTCCTGT", "sensor-assay potency score (higher = more potent)": 0.793}, {"sequence": "TATCTTTGATAGTCGCTTCCAA", "sensor-assay potency score (higher = more potent)": 0.0928}, {"sequence": "TTGTGTGAGAATCATAAGCGTG", "sensor-assay potency score (higher = more potent)": -0.782}, {"sequence": "TTGTAGACTCAACTACTTCTTA", "sensor-assay potency score (higher = more potent)": -0.589}, {"sequence": "TTGAGTGCTGGCTTCCACCAGT", "sensor-assay potency score (higher = more potent)": -0.0176}, {"sequence": "TTGATGACAAACATGACTGCAC", "sensor-assay potency score (higher = more potent)": 0.915}]}]}
